# Laboratory results reported in the supplement of paper PMC6555819.
# Key:
# Assay in all cases: PBM binding z-score (relative to random genomic background probes); higher = stronger binding; sequences stand for … in GC…GCGATTGACAGCGTAGAATGAAGG
# [1] = system: PPARg:RXRa DBDmut IVT, anti-RXR (DBD mutation: RXRa K156A/R161A, NR concentration 270 nM, RXRa partner concentration 90 nM)
# Method in brief: (§1)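 Ligand-free nuclear receptor dimers were bound for 1 h to custom Agilent 4×180K protein-binding microarrays. Detection used antibodies against each partner (one per run). Binding z-scores rest on regression-normalized fluorescence, with random background probes as the reference.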
# [2] = system: PPARg:RXRa IVT, anti-PPARg (NR concentration 270 nM, RXRa partner concentration 90 nM)
# Method in brief: as §1
# [3] = system: PPARg DBDmut:RXRa IVT, anti-PPARg (DBD mutation: PPARg1 K132A/R137A, NR concentration 270 nM, RXRa partner concentration 90 nM)
# Method in brief: as §1
# [4] = system: PPARg DBDmut IVT, anti-PPARg (DBD mutation: PPARg1 K132A/R137A, NR concentration 270 nM)
# Method in brief: as §1
# [5] = system: PPARg homodimer (NR concentration 180 nM)
# Method in brief: as §1
# [6] = system: PXR:RXRa (NR concentration 270 nM, RXRa partner concentration 90 nM)
# Method in brief: as §1
# [7] = system: PXR homodimer (NR concentration 270 nM)
# Method in brief: as §1
# [8] = system: RARa:RXR (NR concentration 270 nM, RXRa partner concentration 90 nM)
# Method in brief: as §1
# [9] = system: RARa homodimer (NR concentration 270 nM)
# Method in brief: as §1
# [10] = system: RARb:RXRa (NR concentration 270 nM, RXRa partner concentration 90 nM)
# Method in brief: as §1
# [11] = system: RARb homodimer (NR concentration 270 nM)
# Method in brief: as §1
# [12] = system: RARg:RXRa (NR concentration 270 nM, RXRa partner concentration 90 nM)
# Method in brief: as §1
# [13] = system: RARg homodimer (NR concentration 270 nM)
# Method in brief: as §1
# [14] = system: RXRa DBDmut IVT, anti-RXR (DBD mutation: RXRa K156A/R161A, NR concentration 90 nM)
# Method in brief: as §1
# [15] = system: RXRa homodimer (NR concentration 180 nM)
# Method in brief: as §1
# [16] = system: THRa:RXRa (NR concentration 90 nM, RXRa partner concentration 90 nM)
# Method in brief: as §1
# [17] = system: THRa homodimer (NR concentration 90 nM)
# Method in brief: as §1
# [18] = system: VDR:RXRa (NR concentration 270 nM, RXRa partner concentration 90 nM)
# Method in brief: as §1
# [19] = system: VDR homodimer (NR concentration 270 nM)
# Method in brief: as §1
Sequence,PBM binding z-score [1],PBM binding z-score [2],PBM binding z-score [3],PBM binding z-score [4],PBM binding z-score [5],PBM binding z-score [6],PBM binding z-score [7],PBM binding z-score [8],PBM binding z-score [9],PBM binding z-score [10],PBM binding z-score [11],PBM binding z-score [12],PBM binding z-score [13],PBM binding z-score [14],PBM binding z-score [15],PBM binding z-score [16],PBM binding z-score [17],PBM binding z-score [18],PBM binding z-score [19]
CTACCAGGGTGAACAAGGTCGTTGATTACTATTC,1.3,1.86,0.284,-0.282,1.61,3.12,0.95,2.67,-0.135,1.42,1.69,1.59,0.976,0.927,1.85,3.28,1.27,6.27,2.42
CCTTCCGGGTCAAGGTTATAGCACGGGTGGTACG,2.99,4.69,0.688,0.0375,2.1,3.7,0.341,4.25,0.928,4.1,3.39,4.76,4.46,0.695,4.97,3.73,2.35,3.38,1.72
CGAACTAGGTCATTGCCAGGACAGTGAATAGTAA,8.25,7.95,1.34,0.503,1.04,1.4,0.261,1.87,0.423,3.44,2.72,4.1,4.21,2.5,2.73,3.32,1.54,2.42,1.49
ATCTCTAGGTAAAAGTTCTGTGAATCCCGAGGAT,2.32,1.91,1.22,1.71,1.06,0.0852,0.034,-0.0223,0.566,0.232,-0.265,0.293,0.308,-0.0693,0.153,0.234,0.364,-0.0345,0.467
TCTATCAGTTGATTAGGGCAACCGAAACAGCGGA,1.54,1.42,0.737,0.547,-0.273,0.154,-0.238,0.11,-0.12,0.747,0.548,0.522,0.467,0.825,0.276,0.643,-0.0881,0.419,-0.1
CGAACTAGGTCATTGAGAGGACAGTGAATAGTAA,7.95,7.8,1.23,0.676,2.27,2.36,0.174,3.08,-0.238,3.74,3.22,5.93,4.96,2.07,3.22,3.42,1.08,2.92,1.56
TCGATTAGTTGATTAGGGCAACCGAAACAGCGGA,1.68,1.02,-0.465,0.363,0.609,0.11,-0.141,0.208,0.0713,0.744,0.521,0.102,0.329,0.535,0.0192,0.565,0.154,0.219,-0.306
TCACATAGGTAATACAGGTGAAAGTCGGCATCTA,2.54,1.8,1.44,0.888,0.824,0.746,0.212,1.26,0.821,0.68,0.573,0.559,0.535,1.35,1.14,0.928,-0.0751,1.09,-0.296
